The source made the active and inactive calls. Rule for the calls: active = hit-call score of the fitted dose curve at least 0.9, where 1 is the maximum; inactive = score below 0.9.
Key:
[1] = BSK_hDFCGF_SRB: Viability Assessment in the BioMAP Diversity Plus: hDFCGF Assay (AID 2283061); settings: primary human foreskin fibroblasts;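 note: cells exposed to compound for 24 h before the read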
In short: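 Primary human foreskin fibroblasts; 24 h post-dose; fixed 10% TCA, stained 0.1% SRB, A560 read; total protein as overt cytotoxicity measure; curves fit bidirectionally vs DMSO control.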

[2] = read-out: TIMP metallopeptidase inhibitor 1 (TIMP1), TIMP1 (gene 7076); assay: BSK_hDFCGF_TIMP1: BioMAP Diversity Plus: hDFCGF Assay for TIMP metallopeptidase inhibitor 1 (TIMP1) Biomarker Activity (AID 2283062); settings: primary human foreskin fibroblasts; actives raise or lower the signal
In short: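 ELISA readout of TIMP-1 from human dermal foreskin fibroblast cultures 24 h post-dosing. Curves were fitted in both directions against DMSO baseline, with SRB total-protein staining in parallel cultures as a cytotoxicity check.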

[3] = read-out: Monokine induced gamma interferon (MIG), CXCL9 (gene 4283); assay: BSK_hDFCGF_MIG: BioMAP Diversity Plus: hDFCGF Assay for Monokine induced gamma interferon (MIG) Biomarker Activity (AID 2283063); settings: primary human foreskin fibroblasts; actives raise or lower the signal
In short: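 Fibroblasts (human foreskin, primary) dosed, 24 h, MIG by ELISA; fit bidirectional vs DMSO.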

[4] = read-out: Matrix Metallopeptidase 1 (MMP1), MMP1 (gene 4312); assay: BSK_hDFCGF_MMP1: BioMAP Diversity Plus: hDFCGF Assay for Matrix Metallopeptidase 1 (MMP1) Biomarker Activity (AID 2283064); settings: primary human foreskin fibroblasts; actives raise or lower the signal
In short: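 hDFCGF primary fibroblasts (human foreskin); chemical added; 24 h; MMP1 by ELISA; bidirectional fit vs DMSO.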

[5] = read-out: Vascular cell adhesion molecule 1 (VCAM1), VCAM1 (gene 7412); assay: BSK_hDFCGF_VCAM1: BioMAP Diversity Plus: hDFCGF Assay for Vascular cell adhesion molecule 1 (VCAM1) Biomarker Activity (AID 2283065); settings: primary human foreskin fibroblasts; actives raise or lower the signal;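 for AC50: VCAM-1 protein level quantified by ELISA after 24 h chemical exposure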
In short: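 ELISA read-out of VCAM-1 on human skin fibroblasts, 24 h post-dose; gain or loss of signal fitted bidirectionally against DMSO baseline.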

[6] = read-out: Intercellular Adhesion Molecule 1 (ICAM1), ICAM1 (gene 3383); assay: BSK_KF3CT_ICAM1: BioMAP Diversity Plus: KF3CT Assay for Intercellular Adhesion Molecule 1 (ICAM1) Biomarker Activity (AID 2283067); settings: primary human keratinocytes with fibroblasts; actives raise or lower the signal
In short: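 ELISA readout of ICAM-1; KF3CT human skin co-culture (keratinocytes + foreskin fibroblasts), 24 h post-dose; gain/loss fit vs DMSO baseline.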

[7] = read-out: Interferon-gamma inducible Protein 10 (IP10), CXCL10 (gene 3627); assay: BSK_KF3CT_IP10: BioMAP Diversity Plus: KF3CT Assay for Interferon-gamma inducible Protein 10 (IP10) Biomarker Activity (AID 2283068); settings: primary human keratinocytes with fibroblasts; actives raise or lower the signal
In short: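 Signal is secreted/surface IP-10 by ELISA in a human primary skin co-culture of keratinocytes and foreskin fibroblasts, taken 24 h post-dosing; DMSO served as negative control.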

[8] = BSK_KF3CT_SRB: Viability Assessment in the BioMAP Diversity Plus: KF3CT Assay (AID 2283069); settings: primary human keratinocytes with fibroblasts;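 note: total protein by sulforhodamine B staining as a cytotoxicity measure; read 24 h after compound addition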
In short: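 Keratinocytes co-cultured with foreskin fibroblasts (human primary); chemical added, 24 h; fix 10% TCA, stain 0.1% SRB, A560. Bidirectional fit vs DMSO.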

[9] = read-out: Interleukin-1 alpha (IL1a), IL1A (gene 3552); assay: BSK_KF3CT_IL1a: BioMAP Diversity Plus: KF3CT Assay for Interleukin-1 alpha (IL1a) Biomarker Activity (AID 2283070); settings: primary human keratinocytes with fibroblasts; actives raise or lower the signal
In short: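 Chemicals were dosed onto co-cultured human keratinocytes and foreskin fibroblasts, IL-1a was quantified by ELISA at 24 h, and activity was fitted in both directions relative to DMSO controls.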

[10] = read-out: TIMP metallopeptidase inhibitor 2 (TIMP2), TIMP2 (gene 7077); assay: BSK_KF3CT_TIMP2: BioMAP Diversity Plus: KF3CT Assay for TIMP metallopeptidase inhibitor 2 (TIMP2) Biomarker Activity (AID 2283071); settings: primary human keratinocytes with fibroblasts; actives raise or lower the signal
In short: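 Human primary keratinocyte/foreskin fibroblast co-culture dosed with chemical and sampled at 24 h. TIMP-2 levels quantified by ELISA; bidirectional fitting against DMSO negative control as baseline.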

[11] = read-out: Transforming growth factor beta 1 (TGFb1), TGFB1 (gene 7040); assay: BSK_KF3CT_TGFb1: BioMAP Diversity Plus: KF3CT Assay for Transforming growth factor beta 1 (TGFb1) Biomarker Activity (AID 2283072); settings: primary human keratinocytes with fibroblasts; actives raise or lower the signal
In short: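 Human keratinocyte plus foreskin fibroblast primary co-culture, dosed with chemical for 24 h. TGF-b1 quantified by ELISA. Activity fitted bidirectionally against DMSO negative control as baseline.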

[12] = read-out: C-C motif chemokine 2 (Homo sapiens) (UniProt P13500); assay: BSK_KF3CT_MCP1: BioMAP Diversity Plus: KF3CT Assay for Monocyte Chemoattractant Protein 1 (MCP1/CCL2) Biomarker Activity (AID 2283073); settings: primary human keratinocytes with fibroblasts; actives raise or lower the signal
In short: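 KF3CT skin co-culture (keratinocytes/foreskin fibroblasts), 24 h post-dose; MCP-1 by ELISA; gain/loss of signal fit bidirectionally vs DMSO baseline.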

[13] = read-out: Matrix Metallopeptidase 9 (MMP9), MMP9 (gene 4318); assay: BSK_KF3CT_MMP9: BioMAP Diversity Plus: KF3CT Assay for Matrix Metallopeptidase 9 (MMP9) Biomarker Activity (AID 2283074); settings: primary human keratinocytes with fibroblasts; actives raise or lower the signal;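 for AC50: MMP9 protein level quantified by ELISA in the co-culture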
In short: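 Human keratinocyte/foreskin fibroblast co-culture; compound added; 24 h; MMP-9 by ELISA; bidirectional fit vs DMSO baseline.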

[14] = read-out: urokinase plasminogen activator (uPA), PLAU (gene 5328); assay: BSK_KF3CT_uPA: BioMAP Diversity Plus: KF3CT Assay for urokinase plasminogen activator (uPA) Biomarker Activity (AID 2283075); settings: primary human keratinocytes with fibroblasts; actives raise or lower the signal
In short: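 ELISA readout of uPA, analyzed for signal gain or loss relative to DMSO, from a human primary keratinocyte–foreskin fibroblast co-culture measured 24 h after chemical treatment.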

[15] = read-out: CD40, CD40 (gene 958); assay: BSK_LPS_CD40: BioMAP Diversity Plus: LPS Assay for CD40 Biomarker Activity (AID 2283076); settings: primary human HUVEC with PBMC; actives raise or lower the signal
In short: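 ELISA readout of CD40 in HUVEC/PBMC co-culture (BSK_LPS system), 24 h post-dosing; bidirectional curve fit, DMSO baseline; parallel SRB total-protein staining for cytotoxicity.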

[16] = read-out: E-selectin (Homo sapiens) (UniProt P16581); assay: BSK_LPS_Eselectin: BioMAP Diversity Plus: LPS Assay for Eselectin Biomarker Activity (AID 2283077); settings: primary human HUVEC with PBMC; actives raise or lower the signal
In short: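 ELISA readout of E-selectin, 24 h post-dose, HUVEC + PBMC co-culture (LPS system). Gain or loss of signal vs DMSO baseline, bidirectional fit.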

[17] = read-out: Interleukin-8 (IL8), CXCL8 (gene 3576); assay: BSK_LPS_IL8: BioMAP Diversity Plus: LPS Assay for Interleukin-8 (IL8) Biomarker Activity (AID 2283078); settings: primary human HUVEC with PBMC; actives raise or lower the signal
In short: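 HUVEC + PBMC co-culture, LPS-activated; test chemicals dosed, IL-8 read by ELISA at 24 h. Bidirectional curve fit vs DMSO baseline (gain or loss of signal).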

[18] = BSK_LPS_SRB: Viability Assessment in the BioMAP Diversity Plus: LPS Assay (AID 2283079); settings: primary human HUVEC with PBMC;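 note: total protein by sulforhodamine B absorbance as a cytotoxicity measure; measured one day after compound addition; fitted in both directions against DMSO so loss or gain of signal counts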
In short: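 HUVEC + PBMC co-culture, LPS-stimulated; compound 24 h. 10% TCA fix, 0.1% SRB stain, A560. Bidirectional fit vs DMSO.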

[19] = read-out: Interleukin-1 alpha (IL1a), IL1A (gene 3552); assay: BSK_LPS_IL1a: BioMAP Diversity Plus: LPS Assay for Interleukin-1 alpha (IL1a) Biomarker Activity (AID 2283080); settings: primary human HUVEC with PBMC; actives raise or lower the signal
In short: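 HUVEC/PBMC co-culture, LPS system; 24 h after dosing; IL-1a by ELISA; gain or loss of signal fitted bidirectionally vs DMSO baseline.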

Measured: AC50

Chain of E-selectin (Homo sapiens) (P16581 whole entry, looked up): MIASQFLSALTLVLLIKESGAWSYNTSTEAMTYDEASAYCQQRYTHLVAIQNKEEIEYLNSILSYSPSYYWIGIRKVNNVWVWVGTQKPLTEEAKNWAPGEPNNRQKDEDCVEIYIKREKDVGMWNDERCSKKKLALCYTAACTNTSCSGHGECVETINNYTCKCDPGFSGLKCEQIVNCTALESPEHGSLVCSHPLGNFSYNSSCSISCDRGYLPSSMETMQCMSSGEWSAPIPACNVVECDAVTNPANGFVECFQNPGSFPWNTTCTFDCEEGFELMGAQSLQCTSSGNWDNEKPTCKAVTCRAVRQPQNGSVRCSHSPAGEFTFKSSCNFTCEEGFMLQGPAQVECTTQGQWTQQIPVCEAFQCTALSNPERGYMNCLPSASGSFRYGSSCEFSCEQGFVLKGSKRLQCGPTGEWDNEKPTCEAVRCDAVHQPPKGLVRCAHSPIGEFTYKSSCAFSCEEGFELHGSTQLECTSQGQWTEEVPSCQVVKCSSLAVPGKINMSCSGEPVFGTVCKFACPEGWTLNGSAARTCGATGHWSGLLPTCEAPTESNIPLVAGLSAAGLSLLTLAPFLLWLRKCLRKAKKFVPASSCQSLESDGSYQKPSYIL

CC(C)(C)c1cc(O)ccc1O
active: [1] 4.07 µM | [2] 4.45 µM | [3] 4.42 µM | [4] 6.21 µM | [5] 3.31 µM | [6] 30.8 µM | [7] 30.1 µM | [8] 29.9 µM | [9] 28.3 µM | [10] 20 µM | [11] 20 µM | [12] 36 µM | [13] 29.5 µM | [14] 31.3 µM | [15] 5.75 µM | [16] 12.4 µM | [17] 13.1 µM | [18] 28.5 µM | [19] 14.5 µM

CC(C)(c1ccccc1)c1ccc(O)c(C(C)(C)c2ccccc2)c1
active: [1] 3.57 µM | [2] 4.07 µM | [3] 4.86 µM | [4] 4.05 µM | [5] 2.79 µM | [6] 3.68 µM | [7] 3.1 µM | [8] 2.33 µM | [9] 4.02 µM | [10] 2.17 µM | [11] 2.83 µM | [12] 4.19 µM | [13] 2.41 µM | [14] 2.85 µM | [15] 12.3 µM | [17] 12 µM | [18] 12.7 µM | [19] 11.1 µM

CCOP(=S)(OCC)SCSP(=S)(OCC)OCC
inactive: all assays above

CC(C)(C)CC(C)(C)c1ccc(O)cc1
active: [1] 9.59 µM | [2] 8.77 µM | [3] 9.02 µM | [4] 6.98 µM | [5] 10.8 µM | [7] 10.1 µM | [8] 6.93 µM | [9] 7.85 µM | [10] 7.95 µM | [12] 6.72 µM | [13] 9.64 µM | [14] 9.6 µM | [15] 7.8 µM | [16] 11.7 µM | [17] 13.9 µM | [18] 12.9 µM | [19] 8.47 µM

Reference: PubChem BioAssay (EPA / NIEHS)
